Results on 40 compounds are retold here after PubChem BioAssay (EPA / NIEHS).

The structures appear in SMILES notation. Activity calls are given as the source filed them. The calls were made as follows: active = hit-call score of the fitted dose curve at least 0.9, where 1 is the maximum; inactive = score below 0.9.

For orientation: AC50 means the concentration giving half of the maximal activity seen.

The test in a line: ATG_M_19_CIS: Attagene CIS-FACTORIAL HepG2 Assay for M19 Transcription Factor (Internal Marker) (AID 2282939). To be noted: HepG2 Attagene CIS-FACTORIAL M19 internal marker reporter; actives raise or lower the signal. Here is the method:
ATG_CIS is a cell-based, multiplexed-readout assay that uses HepG2, a human liver cell line, with measurements taken at 24 hours after chemical dosing in a 24-well plate.ATG_M_19_CIS is one of 52 assay component(s) measured or calculated from the ATG_CIS assay. It is designed to make measurements of mRNA induction, a form of inducible reporter, as detected with fluorescence intensity signals by Reverse transcription polymerase chain reaction (RT-PCR) and Capillary electrophoresis technology.Data from the assay component ATG_M_19_CIS was analyzed into 1 assay endpoint. This assay endpoint, ATG_M_19_CIS, was analyzed with bidirectional fitting relative to DMSO as the negative control and baseline of activity. Using a type of inducible reporter, measures of mRNA for gain or loss-of-signal activity can be used to understand the background control at the transcription factor-level as they relate to the gene . Furthermore, this assay endpoint can be referred to as a secondary readout, because this assay has produced multiple assay endpoints where this one serves a background control function. To generalize the intended target to other relatable targets, this assay endpoint is annotated to the background measurement intended target family, where the subfamily is internal marker.
Human liver HepG2 cells are transiently transfected with multiple reporter transcription units (MRTUs) in 6-well plates using FuGene 6 reagent (Roche; 3 ml FuGene/1 mg DNA). The MRTU constructs are regulated by a cis-regulating element (promoter). […] A major difference between the CIS and TRANS system is that in CIS activities of endogenous TFs are measured, whereas the TRANS assay evaluates changes in activities of exogenous, chimeric NR-Gal4 proteins. […] At the end of 24 hour incubation, total RNA was isolated using TriZol reagent (Invitrogen). The isolated RNA is then reverse-transcribed using oligo(dT) primer and Mo-MLV reverse transcriptase (Invitrogen) with DNAse I (Ambion) treatment for 30 min. The one-tenth of the produced cDNA was amplified by PCR using Taq DNA polymerase (Invitrogen) and two reporter sequence-specific primers. The PCR products were fluorescently labeled by primer extension with 6-arboxyfluorescein (6-FAM) 5'-labeled reporter sequence-specific primer (2 min at 95 C, 20 s at 68 C and 10 min at 72 C) and these products were digested with 5U of HpaI (New England Biolabs) for 2h at 37 C. The fragments were purified using Qiaquick PCR columns (Qiagen), analyzed on an ABI 3130xL genetic analyzer (Applied Biosystems) with peak positions identified by using a set of X-rhodamine (ROX)-labeled MapMarker1000 molecular weight standards (BioVentures). The raw capillary electrophoresis data was processed using Attagraph software (Attagene).
Take `COc1ccc(C#N)cc1`: the compound was classed as inactive.
`FC(F)(F)C(F)(F)C(F)(F)C(F)(F)I`: the result was inactive.
Same read-out and setting: then `CCO[Si](CCC1CCC2OC2C1)(OCC)OCC` (stereo not given), with “inactive”; and `CCCCN(C)C`, with “inactive”.
Same read-out and setting: for `FC(OC(F)(F)C(F)(F)C(F)(F)F)C(F)(F)F` (stereo not given) the value was “inactive”; for `O=c1cc(-c2ccccc2)oc2ccc3ccccc3c12`, “inactive”.
On to `O=C(CC(=O)C(F)(F)C(F)(F)C(F)(F)F)c1cccs1`, for which the result was inactive.
Same read-out and setting: for `CC(C)c1c(C(=O)Nc2ccccc2)c(-c2ccccc2)c(-c2ccc(F)cc2)n1CC[C@@H](O)C[C@@H](O)CC(=O)O` the value was “inactive”; for `FC1(F)C=CC(F)(F)C1(F)F`, “inactive”.
Regarding `COC(=O)C(F)(F)C(F)(F)C(F)(F)F`, the compound was called inactive.
The same measure, in the same setting: then `CCCCCCCCCCCC[N+](C)(C)Cc1ccccc1`, with “inactive”; and `O=C1Cc2ccccc2N1c1c(Cl)cccc1Cl`, with “inactive”.
On the same count and under the same terms, then `COC(=O)CC(C(C)=O)C(=O)OC` (stereo not given), with “inactive”; and `CCCCCCCC(OC)OC`, with “inactive”.
The same measure, in the same setting: for `CNNCc1ccc(C(=O)NC(C)C)cc1` the value was “inactive”.
As for `CC(C)(C)c1ccc(O)c(O)c1`, the result was inactive.
For the compound `CCOC(OCC)C(=O)c1ccccc1`, the call was inactive.
On the same count and under the same terms, then `COc1cc(OC)nc(NC(=O)NS(=O)(=O)Nc2ccccc2C(=O)N(C)C)n1`, with “inactive”.
For `C=CC(=O)OCC(CO)(COCC(COC(=O)C=C)(COC(=O)C=C)COC(=O)C=C)COC(=O)C=C`, the AC50 was 16.2 µM (active).
Take `COC(=O)C(F)(F)C(F)(F)C(F)(F)C(F)(F)C(F)(F)F`: the compound was called inactive.
Still for that read-out and setting: for `Cc1ccc(C)c(S(=O)(=O)O)c1` the value was “inactive”; for `COc1cc([N+](=O)[O-])ccc1N`, “inactive”; for `Brc1ccc(Oc2ccc(Br)cc2Br)cc1`, “inactive”.
The same measure, in the same setting: then `O=P(O)(O)CCC(F)(F)C(F)(F)C(F)(F)C(F)(F)C(F)(F)C(F)(F)C(F)(F)C(F)(F)F`, with “inactive”; and `O=C1c2ccc(O)c(O)c2C(=O)c2c(O)ccc(O)c21`, with “inactive”; and `CC(C)(C)c1ccc(CCC=O)cc1`, with “inactive”.
The same measure, in the same setting: for `COCC1CCC(CO)CC1` (stereo not given) the value was “inactive”; for `CC(C)[C@@H]1CC[C@@H](C)C[C@H]1O`, “inactive”; for `Oc1cc2ccccc2cc1O`, “inactive”.
Turning to `CCO[Si](C)(C)OCC`, the compound was called inactive.
The same measure, in the same setting: then `CN(C)CCOC(c1ccccc1)c1ccccc1`, with “inactive”; and `Cc1cc(Cc2cc(C)cc(C(C)(C)C)c2O)c(O)c(C(C)(C)C)c1`, with “inactive”.
The same measure, in the same setting: then `NCc1cccc(CN)c1`, with “inactive”.
Same read-out and setting: then `O=S(=O)(c1ccc(OCc2ccccc2)cc1)c1ccccc1O`, with “inactive”; and `CCCCCCC(C)(C)C(=O)O`, with “inactive”; and `CCCC=O`, with “inactive”.
For the compound `CCCCCCCCCCCCCCC`, the result was inactive.
Same read-out and setting: for `Nc1ccn([C@@H]2O[C@H](CO)[C@@H](O)C2O)c(=O)n1` (stereo not given in full) the value was “inactive”; for `O=C(Nc1ccc(Cl)c(Cl)c1)c1cc(Cl)cc(Cl)c1O`, “inactive”; for `O=C(Nc1cccc([N+](=O)[O-])c1)c1cc2ccccc2cc1O`, “inactive”.
